# Out of some 190,000 compounds screened, about 1,300 (0.68%) were called active. The sample holds actives, similar compounds and a random draw of the others, so the mix is not that of the screen. A number with no mark means an inactive call. Rule as the data show it: active = inhibition above about 50%; inactive = the rest.
# Molecular target: Mannose-6-phosphate isomerase (Homo sapiens) (UniProt P34949)
# Assay: human PMI inhibitors, high substrate, primary screen, biochemical, fluorescence intensity, high mannose 6-phosphate (AID 1220)
# Conditions: recombinant PMI enzyme, coupled fluorescence intensity; at 20 µM; stronger effect = higher value
# Sequence of Mannose-6-phosphate isomerase (Homo sapiens) (P34949 whole entry, looked up): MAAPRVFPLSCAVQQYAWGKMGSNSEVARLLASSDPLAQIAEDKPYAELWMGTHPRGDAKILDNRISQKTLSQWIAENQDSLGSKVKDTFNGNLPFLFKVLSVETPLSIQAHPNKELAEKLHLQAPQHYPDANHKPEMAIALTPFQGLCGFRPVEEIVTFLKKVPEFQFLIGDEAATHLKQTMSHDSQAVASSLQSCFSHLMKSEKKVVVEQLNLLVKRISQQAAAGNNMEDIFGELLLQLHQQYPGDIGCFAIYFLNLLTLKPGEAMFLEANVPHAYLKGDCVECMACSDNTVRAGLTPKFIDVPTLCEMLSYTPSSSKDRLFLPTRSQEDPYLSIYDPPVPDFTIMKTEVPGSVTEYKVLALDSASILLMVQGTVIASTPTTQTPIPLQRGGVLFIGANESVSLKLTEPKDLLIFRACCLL
row,SMILES,inhibition
1,O=[N+]([O-])c1ccc(N2CCCC2)c2ncccc12,22.1%
2,O=[N+]([O-])c1ccc(N2CCCCCC2)c2ncccc12,63.7% (active)
3,C=CCn1c(O)c(C(C)=Nc2cc(OC)ccc2OC)c(=O)[nH]c1=O,13%
4,COC(=O)CC1=C(C(=O)OC)C2(C(=O)Nc3c(C)cccc32)C(C#N)=C(N)O1 (stereo not given),4.4%
5,O=C1C=Cc2ccccc2C1=O,75.2% (active)
6,O=C(Cn1cnc2sc3c(c2c1=O)CCCC3)NCCC(=O)N1CCC2(CC1)OCCO2,1.1%
7,O=C1CN=C(c2ccc(F)cc2)c2oc3ccccc3c2N1,-7.1%
8,CC(C)(C)NC(=O)NC(=O)CN1CC=C(c2ccccc2)CC1,7.7%
9,CC(C(=O)c1c[nH]c2ccccc12)N1CCc2ccccc2C1 (stereo not given),6.1%
10,CC(C)OCCCNC(=O)c1c(N)n(Cc2cccs2)c2nc3ccccc3nc12,57.4% (active)
11,COC(=O)CNC(=O)c1cn(CCC#N)nc1-c1ccc(F)cc1,-0.2%
12,CCC(C)OC(=O)c1c(N)n(Cc2cccs2)c2nc3ccccc3nc12 (stereo not given),8.2%
13,Cc1ccccc1OP(N)(=O)Oc1ccccc1C,3%
14,CN1C(=O)N(C)C(=O)C2(Sc3ccccc3C2=O)C1=O,-1.5%
15,NCCNc1ccc([N+](=O)[O-])c2cccnc12,51.1% (active)
16,O=[N+]([O-])c1ccc(N2CCCC2)c(F)c1Br,8.1%
17,CCCC1=C(C(=O)OCC)C2(C(=O)Nc3ccc(C)cc32)C(C#N)=C(N)O1 (stereo not given),8.5%
18,CCN(CC)c1ccc(N=Cc2c(O)n(-c3ccccc3C)c(=O)[nH]c2=O)cc1,19.9%
19,CCOC(=O)c1c(NC(=O)c2c(N)n(CCCOC)c3nc4ccccc4nc23)sc2c1CCCC2,24.1%
20,COc1cc2c(cc1O)CC1c3c(cc(O)c(OC)c3-2)CCN1C (stereo not given),52.5% (active)
21,CC1CCN(S(=O)(=O)c2ccc(NN=C(C#N)C#N)cc2)CC1,-24.1%
22,O=C(NC1(C(F)(F)F)Oc2ccccc2O1)N1CCC2(CC1)OCCO2,3.8%

row,SMILES,inhibition
1,CN1CCN(c2ccc([N+](=O)[O-])c3cccnc23)CC1,63.5% (active)
2,C=CCn1c(O)c(C=Nc2ccc(N(CC)CC)cc2)c(=O)[nH]c1=O,4%
3,Cc1ccc(-c2nn(Cc3ccccc3)cc2C=O)cc1,3.6%
4,O=c1[nH]c(=S)n(-c2ccccc2)c(O)c1/C=N/N1CCOCC1,3.4%
5,CC(C)C[C@H]1C(=O)N2CCCC2[C@]2(O)O[C@](NC(=O)[C@@H]3C=C4c5cccc6[nH]cc(c56)CC4N(C)C3)(C(C)C)C(=O)N12 (stereo not given in full),48.1%
6,COc1ccc(N=C(C)c2c(O)n(C)c(=O)n(C)c2=O)c(OC)c1,-2.6%
7,CC1CN(c2ccc([N+](=O)[O-])cc2Cl)CCN1 (stereo not given),49.1%
8,COc1cc(CN2CCCC(C(=O)c3sccc3C)C2)cc(OC)c1O (stereo not given),65.3% (active)
9,CCCCNC(=O)c1c(N)n(CCCOC)c2nc3ccccc3nc12,40.9%
10,O=[N+]([O-])c1ccc(NCCCN2CCOCC2)c2ncccc12,57.5% (active)
11,C(#CCN1CCOCC1)COC/C=C/c1ccccc1,-8.9%
12,O=C(CSc1ccccc1)N1CCC2(CC1)OCCO2,14.1%
13,OC1(c2cccnc2)CC2CCC(C1)N2Cc1nnnn1Cc1ccccc1 (stereo not given),-8.1%
14,O=c1[nH]c(O)c(N=Nc2ccc([N+](=O)[O-])cc2)c(=O)[nH]1,-7.5%
15,CC(=NCCN1CCCCC1)c1c(O)n(-c2ccc(Cl)cc2)c(=O)[nH]c1=O,2.8%
16,CCN(CC)C(=O)c1ccc(N2C(=O)C3CC=C(Cl)CC3C2=O)cc1 (stereo not given),-1.5%
17,O=C(NC[P+](=O)O)OCc1ccccc1,-7%
18,CCN(CC)C(=O)N[C@H]1C[C@@H]2c3cccc4[nH]cc(c34)C[C@H]2N(C)C1,-0.8%
19,COc1ccc(CCn2c(O)c(C=NCc3ccc4c(c3)OCO4)c(=O)[nH]c2=O)cc1OC,8.6%
20,O=[N+]([O-])c1ccc(NCCO)c2ncccc12,35.9%
21,Cc1sc2ncn(CC(=O)NCCCC(=O)N3CCC4(CC3)OCCO4)c(=O)c2c1C,-1.4%
22,CCN(CC)c1ccc(N=Cc2c(O)n(-c3ccc(Cl)cc3)c(=O)[nH]c2=O)cc1,39.5%

row,SMILES,inhibition
1,CN1C[C@H](CO)C=C2c3cccc4[nH]cc(c34)C[C@H]21,65.5% (active)
2,COc1cc(CN2CCCC(C(=O)c3sccc3C)C2)cc(Cl)c1O (stereo not given),14%
3,O=C(N=Nc1c(O)[nH]c(=O)[nH]c1=O)C1COc2ccccc2O1 (stereo not given),56.6% (active)
4,COc1cc(/C=C2\C(=O)NC(=O)N(c3ccccc3)C2=O)cc(OC)c1O,13%
5,O=c1[nH]c(=O)n(Cc2ccccc2Cl)c(O)c1C=Nc1ccc(F)cc1,13.7%
6,CCN(CC)CCN=Cc1c(O)n(CCC2=CCCCC2)c(=O)[nH]c1=O,1.6%
7,c1cncc(C2CCCCN2Cc2ccc3c(c2)OCO3)c1 (stereo not given),4.9%
8,Cc1ccccc1NC1(C#N)CCCCC1,-0.6%
9,CN(CCOc1ccc(C=C2C(=O)NC(=O)NC2=O)cc1)c1ccccn1,-5.1%
10,CCN(CC)c1ccc(N=Cc2c(O)n(CCC3=CCCCC3)c(=O)[nH]c2=O)cc1,58.1% (active)
11,COc1cc(/C=C2\C(=O)NC(=O)N(c3ccc(C)cc3)C2=O)cc(OC)c1O,67.6% (active)
12,Cc1nonc1OCCNc1ccc([N+](=O)[O-])c2cccnc12,33.9%
13,Cc1cc(OCC(=O)Nc2c(C)n(C)n(-c3ccccc3)c2=O)c2c3c(c(=O)oc2c1)CCC3,10.1%
14,CNC(=O)Oc1cccc(-c2cn3cc(Cl)ccc3n2)c1,3%
15,CCCCn1c(O)c(C(CC)=Nc2ccc(OC)cc2OC)c(=O)[nH]c1=O,17.6%
16,Nc1ccncc1Cl,-4.4%
17,Nc1c(C(=O)NCCCc2ccccc2)c2nc3ccccc3nc2n1Cc1cccs1,17.4%
18,Cc1ccnc(-n2c(-c3ccccc3)nc3ccccc3c2=O)c1,15.9%
19,Cc1ccc(O)c(CN2CCN(c3ccccc3)CC2)c1,4.3%
20,CC(=O)NC1CC2CCCC(C1)N2 (stereo not given),-5.2%
21,CCN(CCNc1ccc([N+](=O)[O-])c2cccnc12)S(=O)(=O)c1ccc(Cl)cc1,36.7%
